Laboratory results reported in PubChem BioAssay AID1159580 (chemical genetic matrix, 2015).
Among all 5,500 compounds or so, about 2,000 (36%) were called active. About 18% were inconclusive and are not listed. Rule as the data show it: active = normalized growth mostly below about 0.91 (no sharp cut-off); inconclusive = no clear call, values can overlap the other calls; inactive = mostly above about 0.92. The list shows a part of the results. Where a SMILES comes first, the peptide text is derived from it.

Test: chemical genetic growth profiling, strain panel (AID 1159580);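 also: tested at 20 µM; growth read once vehicle control cultures reached saturation at 30 °C; 1 = growth at the plate median or of vehicle wells; lower values mean less growth of the strain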
Details: S. cerevisiae deletion strains, growth OD
[1] = locus YHR030C, strain SLT2, stronger effect = lower value
[2] = locus YJL095W, strain BCK1, stronger effect = lower value

Measured: normalized growth

Nc1nc2[nH]c(=O)c(=O)[nH]c2c(=O)[nH]1
inactive: locus YAL013W, strain DEP1, stronger effect = lower value 1.01 | locus YBR021W, strain FUR4, stronger effect = lower value 0.971 | locus YBR229C, strain ROT2, stronger effect = lower value 0.998 | locus YCL029C, strain bik1, stronger effect = lower value 1.03 | locus YDL035C, strain GPR1, stronger effect = lower value 1.01 | locus YDL074C, strain BRE1, stronger effect = lower value 1.01 | locus YDL101C, strain DUN1, stronger effect = lower value 1 | locus YDL134C, strain PPH21, stronger effect = lower value 1.02 | locus YDL185W, strain tfp1, stronger effect = lower value 1.01 | locus YDL192W, strain arf1, stronger effect = lower value 0.995 | locus YDR101C, strain arx1, stronger effect = lower value 0.987 | locus YDR162C, strain NBP2, stronger effect = lower value 1.05 | locus YDR318W, strain mcm21, stronger effect = lower value 1.01 | locus YDR388W, stronger effect = lower value 1.01 | locus YDR502C, strain sam2, stronger effect = lower value 1.01 | locus YEL061C, strain CIN8, stronger effect = lower value 1.01 | locus YER110C, stronger effect = lower value 1.01 | locus YER155C, strain BEM2, stronger effect = lower value 1.01 | locus YER167W, strain BCK2, stronger effect = lower value 1.01 | locus YGL078C, strain dbp3, stronger effect = lower value 1.01 | locus YGL086W, strain mad1, stronger effect = lower value 0.978 | locus YGL248W, strain PDE1, stronger effect = lower value 1.01 | locus YGR078C, strain PAC10, stronger effect = lower value 1.01 | locus YGR135W, strain pre9, stronger effect = lower value 1.03 | locus YGR252W, strain gcn5, stronger effect = lower value 1.01 | [1] 1.01 | locus YHR079C, strain IRE1 (second series), stronger effect = lower value 1 | locus YHR094C, strain hxt1, stronger effect = lower value 1.01 | locus YHR129C, strain ARP1, stronger effect = lower value 1.01 | locus YHR200W, strain rpn10, stronger effect = lower value 0.992 | locus YIL066C, strain RNR3, stronger effect = lower value 1.02 | locus YIL073C, strain SPO22, stronger effect = lower value 1.04 | locus YIL125W, strain kgd1, stronger effect = lower value 1.01 | locus YIR030C, strain dcg1, stronger effect = lower value 1.01 | [2] 1.02 | locus YJL134W, strain LCB3, stronger effect = lower value 1.02 | locus YJL168C, strain set2, stronger effect = lower value 1 | locus YJL187C, strain SWE1 (second series), stronger effect = lower value 1.01 | locus YJR043C, strain POL32, stronger effect = lower value 0.996 | locus YKL009W, strain mrt4, stronger effect = lower value 0.998 | locus YKL068W, stronger effect = lower value 1.01 | locus YKL085W, strain MDH1 (second series), stronger effect = lower value 1.02 | locus YKL085W, strain MDH1, stronger effect = lower value 1.02 | locus YKL190W, strain CNB1, stronger effect = lower value 1.01 | locus YKR001C, strain vps1, stronger effect = lower value 1 | locus YLR039C, strain RIC1, stronger effect = lower value 1.03 | locus YLR058C, strain SHM2, stronger effect = lower value 1.01 | locus YLR102C, strain apc9, stronger effect = lower value 1.01 | locus YLR262C, strain YPT6, stronger effect = lower value 1.08 | locus YLR268W, strain sec22, stronger effect = lower value 1.02 | locus YLR330W, strain CHS5, stronger effect = lower value 1.01 | locus YLR342W, strain FKS1 (second series), stronger effect = lower value 0.973 | locus YLR371W, strain rom2, stronger effect = lower value 1.02 | locus YLR418C, strain cdc73, stronger effect = lower value 0.971 | locus YML016C, strain PPZ1, stronger effect = lower value 0.996 | locus YML032C, strain rad52, stronger effect = lower value 1.02 | locus YML124C, strain tub3, stronger effect = lower value 1.01 | locus YMR078C, strain ctf18, stronger effect = lower value 1 | locus YMR223W, strain ubp8, stronger effect = lower value 1.01 | locus YMR263W, strain SAP30, stronger effect = lower value 1.01 | locus YMR307W, strain GAS1, stronger effect = lower value 1.02 | locus YNL067W, strain RPL9B, stronger effect = lower value 1.02 | locus YNL128W, strain TEP1, stronger effect = lower value 1.05 | locus YNL153C, strain GIM3, stronger effect = lower value 1.01 | locus YNL233W, strain BNI4, stronger effect = lower value 1.03 | locus YNL250W, strain rad50, stronger effect = lower value 1.02 | locus YNL271C, strain bni1, stronger effect = lower value 1.01 | locus YNL298W, strain CLA4, stronger effect = lower value 1 | locus YNL307C, strain MCK1, stronger effect = lower value 1 | locus YNR052C, strain pop2, stronger effect = lower value 1.02 | locus YOL006C, strain TOP1, stronger effect = lower value 1.01 | locus YOL012C, strain htz1 1.04 | locus YOL147C, strain pex11, stronger effect = lower value 1 | locus YOR061W, strain CKA2, stronger effect = lower value 1 | locus YOR069W, strain VPS5, stronger effect = lower value 1.01 | locus YOR136W, strain idh2, stronger effect = lower value 1.01 | locus YOR144C, strain elg1, stronger effect = lower value 1 | locus YOR184W, strain ser1, stronger effect = lower value 0.996 | locus YOR316C, strain cot1, stronger effect = lower value 1.01 | locus YPR119W, strain clb2, stronger effect = lower value 1.02 | locus YPR141C, strain kar3, stronger effect = lower value 1.01 | locus YPR163C, strain tif3, stronger effect = lower value 1.02 | locus YPR167C, strain met16, stronger effect = lower value 1.04 | strain wtn01, stronger effect = lower value 1

CC(C)C[C@H](N)C(=O)N[C@@H](C)C(=O)O (H-Leu-Ala-OH)
inactive: [1] 1.01 | locus YHR079C, strain IRE1, stronger effect = lower value 1.01 | [2] 1.02 | locus YJR066W, strain TOR1, stronger effect = lower value 0.975 | locus YLR113W, strain HOG1, stronger effect = lower value 1.02 | locus YNL183C, strain NPR1, stronger effect = lower value 0.954 | locus YOR231W, strain MKK1, stronger effect = lower value 1.03 | locus YPL256C, strain CLN2, stronger effect = lower value 1.02
